Screening data: PubChem, National Center for Advancing Translational Sciences (NCATS)
Rows were chosen to be rich in hits. Some 12% of all compounds tested hit in one or more screens of this group.
Sm TGR inh: inhibitors of Schistosoma mansoni thioredoxin glutathione reductase; Q962Y6; purified TGR, DTNB reduction, TNB absorbance 405 nm; Potency, µM (doses to about 114 µM), without a hit: top-dose activity change, negative = inhibition, most hits filed as inhibitors; actives 3% (n = 360,000); AID 485364; active = well fitted inhibition curve with a large enough effect; inconclusive = small, poorly fitted or top-dose-only effect; inactive = no such curve, though single readings can be large or run the other way; also: potency is read from the fitted curve at half-maximal effect; % is scaled to controls: 0 for no effect and ±100 for the full control effect; nearly all actives have a fitted effect of over 60% in size
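Kinetic colorimetric format: TGR-catalysed, NADPH-driven DTNB reduction monitored via TNB absorbance. Enzyme dispensed at 20 nM; compound exposure 15 min at room temperature before reaction start.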
Shiga inhibitor: blocks Shiga toxin action in Vero cells; Vero cells, Shiga toxin protein synthesis inhibition reporter; AID 2315; actives 9.2% (n = 290,000); inhibition, % at 38.7 µM; in the data active = inhibition mostly above about 28%, no sharp cut-off; inactive = mostly below about 43%; also: 0% is about no effect
CHX counter: counter-screen for Shiga toxin inhibitors: cycloheximide protein synthesis inhibition; cell reporter, cycloheximide protein synthesis inhibition counterscreen; max response, %; actives 12% (n = 300,000); in the data active = max response mostly above about 13%, no sharp cut-off; inactive = mostly below about 14%; also: read at 38.3 µM for the half of the compounds with a filed dose; 0% is about no effect
FMDV inh: antivirals against foot and mouth disease virus. FMDV antiviral cell-based qHTS. Potency, µM (top dose mostly 57.9 µM), inactives show top-dose activity change, negative = inhibition, most hits filed as inhibitors. actives 1.2% (n = 410,000). AID 1159524; calls by dose curve; tested in HEK293T cells; also: read-out not given here; potency is read from the fitted curve at half-maximal effect; % is scaled to controls: 0 for no effect and ±100 for the full control effect; nearly all actives have a fitted effect of over 45% in size
Starred values were filed as active, the others as inactive; ? = inconclusive; . = not tested or not shown.

SMILES	Sm TGR inh	Shiga inhibitor	CHX counter	FMDV inh
Cc1ccc(S(=O)(=O)N(C)Cc2nc(-c3ccncc3)no2)cc1	10%	-7	8	2%
Cc1ccc(C(=O)Nc2nc(-c3ccccn3)cs2)o1	-27%	48*	23*	28%
O=C(/C=C/c1ccc([N+](=O)[O-])cc1)Nc1ncc([N+](=O)[O-])s1	0%	95*	34*	-72%
COc1ccccc1/C=N/NC(=O)c1ccc2c(c1)OCO2	7%	81*	24*	1%
COc1ccc(NC(=O)O/N=C/c2ccccc2Cl)cc1	7%	72*	30*	64%
C=CCOc1ccc(/C=N/N2C(=O)C(CC(=O)Nc3ccc(F)cc3F)SC2=NC)cc1 (stereo unspecified)	-15%	30*	21*	-22%
CCC(=O)Nc1cccc(C(=O)/C=C/c2ccc(F)cc2)c1	?	26	17*	-25%
Cc1cc(C)cc(NC(=O)C2CC3CCC2C3)c1 (stereo unspecified)	-6%	-5	1	21%
CN(C(=O)COc1ccc(Br)cc1Cl)C1CCCCC1	15%	53*	24*	20%
CC(C)CNC(=O)c1ccc(Cl)c(N)c1	-11%	9	-3	.
CCOc1ccccc1-c1nnc2n1N=C(c1c(OC)cccc1OC)CS2	.	20	6	.
CN(C)S(=O)(=O)N1CCC(Oc2ccc(C(=O)NC3CCOC(C)(C)C3)cc2)CC1 (stereo unspecified)	13%	-3	-7	-11%
COc1ccccc1NS(=O)(=O)c1cc(C(=O)N2CCN(C/C=C/c3ccccc3)CC2)ccc1C	35µM*	-20	-4	-8%
CC(=O)N1CCc2cc(CNS(=O)(=O)c3ccccc3C(F)(F)F)ccc21	0%	.	.	16%
NC(=O)c1ccc(NC(=O)Nc2ccc3c(c2)OCO3)cc1	-12%	47*	34*	49%
CCC(Oc1ccccc1)C(=O)Nc1ccccc1OCc1cc(=O)n2ccccc2n1 (stereo unspecified)	4%	.	.	-28%
O=C(O)c1ccc2ncsc2c1	-8%	68*	27*	-8%
O=C(/C=C/c1ccco1)Nc1ccc(S(=O)(=O)N2CCOCC2)cc1	?	5	-2	5%
CC(C)(C)c1csc(NC(=O)c2ccc(Cl)s2)n1	-3%	103*	63*	-40%
COc1ccc(NC(=O)CSCc2cnn(-c3ccccc3)c2-n2cccc2)cc1	1%	.	.	-15%
CCC(=O)c1ccc(OC)c(OC)c1	-24%	-16	2	-8%
COc1ccc(N2C(=O)/C(=C/c3cccs3)NC2=S)cc1	-26%	22*	-1	-9%
Cc1ccc(N2CC(NC(=O)c3ccc4c(c3)OCO4)CC2=O)cc1 (stereo unspecified)	9%	.	.	-11%
Fc1ccc(CSc2ccc(-c3ccco3)nn2)cc1	45µM*	33*	19*	40%
COC(=O)c1ccc2c(=O)n(CCCCCC(=O)N3CCN(c4ccccc4)CC3)c(=O)[nH]c2c1	-4%	2	-3	11µM*
SMILES	Sm TGR inh	Shiga inhibitor	CHX counter	FMDV inh
Cc1nc(NCCOc2ccccc2)sc1C(=O)Nc1ccccc1	-1%	92*	59*	0%
Cc1ccc(S(=O)(=O)Oc2ccc(N3C(=O)C4C5CCC(C5)C4C3=O)cc2)cc1 (stereo unspecified)	-6%	12	18	0%
Cc1cc(=O)oc2cc(NC(=S)NCc3cccnc3)ccc12	40µM*	-5	11	94%
CCOC(=O)C(=Cc1ccc(Br)cc1)C(=O)OCC	3.5µM*	-18	-10	22µM*
COc1ccc(NC(=O)c2cccc3c(Br)cccc23)cc1	-2%	22	1	28%
COc1ccc(-c2nnc(-c3cccnc3)o2)cc1	12%	62*	28*	26%
CC1CN=C(Nc2ccc(F)c(Cl)c2)S1 (stereo unspecified)	14%	77*	15	-8%
CN(C)S(=O)(=O)c1cccc(C(=O)Nc2cc(Cl)ccc2O)c1	0%	34	40*	-18%
COCCNC(=O)c1cccc(S(=O)(=O)N2CC3(C)CC2CC(C)(C)C3)c1 (stereo unspecified)	79µM*	.	.	-8%
O=C1CC(N2CCN(c3ccccc3)CC2)C(=O)N1c1ccc2c(c1)OCO2 (stereo unspecified)	-16%	-8	-2	2%
O=C(CCCCn1c(=O)[nH]c2ccsc2c1=O)N1CCN(c2cccc(C(F)(F)F)c2)CC1	-4%	.	.	40µM*
CCc1ccc(C2c3c(-c4ccccc4O)n[nH]c3C(=O)N2Cc2cccnc2)cc1 (stereo unspecified)	0%	.	.	-30%
C=CCn1cccc(C(=O)Nc2ccc(N(C)C)cc2)c1=O	-15%	90*	39*	41%
CCOc1ccc2nc(N(Cc3cccnc3)C(=O)c3ccco3)sc2c1	6%	.	.	37%
CCSc1ncc(Cl)c(C(=O)Nc2ccc(S(=O)(=O)Nc3ncccn3)cc2)n1	-10%	-2	-2	-4%
Cn1cc(SCC(=O)Nc2nccs2)c2ccccc21	-11%	83*	40*	40%
CCc1ccc(-n2cc(-c3ccc(F)cc3)[n+]3c2SCCC3)cc1	2%	-14	-2	-13%
COCc1c(C#N)c(NCc2cc(OC)c(OC)c(OC)c2)nc(C)c1[N+](=O)[O-]	-1%	28	-3	14µM*
CCCCCCSc1cccc(-c2nc3cc(C)ccn3c2NCc2ccccc2)c1	0%	.	.	-25%
COc1ccc(C2c3cc(OC)c(OC)cc3CC(=O)N2c2ccc(C)cc2)cc1 (stereo unspecified)	12%	.	.	-30%
NC(=O)C1CCN(C2CC(=O)N(c3ccc(F)c(Cl)c3)C2=O)CC1 (stereo unspecified)	25µM*	-30	-5	8%
COCCCNC(=O)/C=C/c1cccc(Cl)c1	?	30	21*	39%
COc1ccccc1CN1CCOc2ccc(C(C)(O)COc3ccccc3)cc2C1 (stereo unspecified)	.	.	.	-6%
CN(C)S(=O)(=O)c1ccc2c(c1)N(CC(=O)Nc1ccc(OC(F)(F)F)cc1)C(=O)CS2	-3%	.	.	-2%
S=C1NC2(CCCCCC2)N=C1c1ccccc1	2%	-10	4	11%
SMILES	Sm TGR inh	Shiga inhibitor	CHX counter	FMDV inh
CC1CCN(S(=O)(=O)c2ccc3c(c2)c(=O)c(C(=O)NC(C)c2ccccc2)cn3C)CC1 (stereo unspecified)	-14%	.	.	-15%
O=C(O)c1ccccc1NS(=O)(=O)c1ccc2ccccc2c1	4%	64	33*	31%
Cc1cc2c(cc1S(=O)(=O)NCc1ccc(F)cc1)OCCN2C	2%	.	.	66%
O=C(O)Cc1sc(Nc2ccc(F)cc2)nc1-c1cccs1	-26%	60*	30*	53%
Cc1c(O)c(=O)n(-c2ccccc2)n1C	11µM*	.	.	-20%
CCn1c(CSc2nc(C)cc(C)n2)nnc1SCC(=O)Nc1nc(-c2ccccc2)cs1	-4%	-16	-5	-28%
O=C(Nc1cc(F)ccc1F)N1CCC(CN2CCCC2)CC1	-30%	.	.	-10%
O=C(Nc1ccc2oc(=O)ccc2c1)c1ccc(-c2ccc(Cl)cc2)o1	-21%	4	-2	-15%
